# Data published in PubChem BioAssay (Tox21).
# A number with no mark means an inactive call. A call without a number means that no potency is given here. Calls of active or inactive are those of the source. The call rests on the fitted dose curve; in most records, active means well fitted curve in the direction sought with a large enough effect in the repeat runs; inconclusive means weak or mixed curves; inactive means flat fitted curve, though single readings scatter.
# Assay: qHTS assay to test for compound auto fluorescence at 590 nm (red) in HepG2 cells (AID 720674)
# Details: HepG2 autofluorescence, red 540/590 nm, 1 h; series mostly up to 91.3 µM
# Text: U.S. Tox21 Program National Center for Advancing Translational Sciences [NCATS] NIH Chemical Genomics Center [NCGC] U.S. Environmental Protection Agency [EPA] National Institutes of Environmental Health Sciences [NIEHS] National Toxicology Program [NTP] U.S. Food and Drug Administration [FDA] Tox21 Assay Overview: Compound auto fluorescence often interferes with screening of the compound library against various biological targets and signaling pathways. Some of these compounds may have fluorophoric properties. Such properties may interfere with the assay outputs resulting in false positives and/or negatives. To decrease such complications and ensure the compound activities are relevant in terms of biological response, the Tox21 10K compound library was screened for auto fluorescence. From the fluorophores used as reporter signals in our screening assays, the auto fluorescence equivalencies of compounds against three fluorophores have been evaluated: Triamterene, Fluorescein and Rose Bengal sodium for blue, green and red fluorescence, respectively. The fluorescence intensities were measured using Excitation/Emission wavelengths at 405/460nm, 485/535nm and 540/590nm for blue, green and red labels, respectively. This assay includes the red fluorescence data.
# Tox21 Assay Protocol Summary: 2,000 HepG2 cells in 5 uL of culture medium (MEM containing 10% FBS) per well were dispensed into black wall/clear bottom 1536-well plates using a Multidrop Combi Dispenser (ThermoFisher Scientific, Waltham, MA). The assay plates were incubated overnight at 37 C to allow cell attachment to the well bottom, followed by the transfer of 23 nL compound or DMSO vehicle by a pintool work station (Kalypsys , San Diego, CA). After the assay plates were incubated for 1 hr at 37 C and 5% CO2, fluorescence intensities in the assay plates were measured by an Envision (PerkinElmer, Shelton, CT) plate reader using three labels for measuring blue, green and red fluorescence at […] 460, 535 and 590 nm respectively.
Compound,Potency,"fluorescence, relative to Rose Bengal"
OC[C@H]1O[C@@H](OCCc2ccc(O)cc2)[C@H](O)[C@@H](O)[C@@H]1O,inactive,–
CC1(c2ccccc2)OC(C(=O)O)=CC1=O (stereo not given),inactive,–
CCCCCCCCCCCCCCCCCCOS(=O)(=O)O,inactive,–
O=P(O)(OCc1ccccc1)OCc1ccccc1,inactive,–
CC(=O)OC[C@H]1O[C@@H](n2ncc(=O)[nH]c2=O)[C@H](OC(C)=O)[C@@H]1OC(C)=O,inactive,–
COc1ccc(C(=O)Nc2nc3ccccc3c(NCc3ccccc3)c2C#N)cc1,inactive,–
CCCCC1=NC2(CCCC2)C(=O)N1Cc1ccc(-c2ccccc2-c2nn[nH]n2)cc1,inactive,–
C/C=C/C(=O)CC,–,-0.234% [at 18.6 µM]
NCC(=O)CCC(=O)O,inactive,–
O=C1c2ccccc2S(=O)(=O)N1CCCCN1CCN(c2ncccn2)CC1,inactive,–
CN1CCN(C(c2ccccc2)c2ccccc2)CC1,–,0.313% [at 18.6 µM]
CN(C)c1ccc(C(c2ccccc2)c2ccc(N(C)C)cc2)cc1,inactive,–
COc1cc(C(=O)OCCCN2CCCN(CCCOC(=O)c3cc(OC)c(OC)c(OC)c3)CC2)cc(OC)c1OC,inactive,–
Cc1cccc(C)c1OCC(=O)N[C@@H](Cc1ccccc1)[C@@H](O)C[C@H](Cc1ccccc1)NC(=O)[C@H](C(C)C)N1CCCNC1=O,inactive,–
ClCCOCCOCCCl,inactive,–
c1ccc(C(O[C@H]2CCCN(CCc3ccc4c(c3)OCO4)C2)c2ccccc2)cc1,inactive,–
CN(C)CCN(Cc1ccc(Cl)cc1)c1ccccn1,–,0.0058% [at 18.6 µM]
CC(C)(C)Cl,inactive,–
CCN(CC)CCOC(=O)C(Cc1cccc2ccccc12)CC1CCCO1 (stereo not given),–,-0.202% [at 18.6 µM]
C=CCOC(=O)CCC1CCCCC1,inactive,–

Compound,Potency,"fluorescence, relative to Rose Bengal"
Brc1c2ccccc2c(Br)c2ccccc12,–,0.105% [at 3.72 µM]
CCN(CC)CCOC(=O)C(c1ccccc1)C1CCCCC1 (stereo not given),inactive,–
C[Si](C)(CCCN)O[Si](C)(C)CCCN,inactive,–
N=c1ccn2c(n1)O[C@H]1[C@H](O)[C@@H](CO)O[C@H]12,inactive,–
O=C(O)c1nc(Cl)c(Cl)c(Cl)c1Cl,inactive,–
CCCCCCCCCCCc1ccccc1,inactive,–
Cc1[nH]c(C)c(Cl)c(=O)c1Cl,inactive,–
CCCCCC[C@@H](O)C/C=C\CCCCCCCC(=O)OC,inactive,–
Cn1c(=O)cc(Oc2ccc(F)cc2F)c2cnc(NCC(C)(C)O)nc21,inactive,–
CCCCC(CC)COC(=O)CCCCCCCCC(=O)OCC(CC)CCCC (stereo not given),inactive,–
C[C@@H](c1ncncc1F)C(O)(Cn1cncn1)c1ccc(F)cc1F (stereo not given in full),inactive,–
C[N+]1(C)CCC(OC(=O)C(O)(c2ccccc2)C2CCCC2)C1 (stereo not given),inactive,–
C=C(C)C(=O)OCCO,inactive,–
CCCn1cnc2c1c(=O)n(CCCCC(C)=O)c(=O)n2C,inactive,–
CCCOC(C(=O)OC1CCN(C)CC1)(c1ccccc1)c1ccccc1,inactive,–
Cc1cccc(C)c1NC(=O)CN(CC(=O)O)CC(=O)O,inactive,–
C=CC(=O)OCCOCCOCCOCCOC(=O)C=C,inactive,–
CNCCCN1c2ccccc2CCc2ccccc21,–,-0.337% [at 18.6 µM]
Cc1oc2c(NC(=O)c3c(Cl)cccc3Cl)cccc2c1C(C)(C)O,inactive,–
OCCN1CCN(CCCN2c3ccccc3C=Cc3ccccc32)CC1,inactive,–
